# Shown is part of a subset that was picked to be rich in hits.
# DUX4 inh = DUX4-mediated transcription inhibition; 293T-iDUX4 ZSCAN4-Gaussia luciferase reporter, 24 h; stronger effect = lower value; hit rate 0.8% among 37,000; activity change, negative = inhibition, % (test concentration not listed); AID 1224904;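 active = mean inhibition of at least 10% in the main channel, exceeding the control channel by a set limit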;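 also: 0% = median of neutral control wells and -100% = median of positive control wells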
# Active calls of the source: *; ! = repeats disagree.
SMILES,DUX4 inh
C[C@H]1CN([C@@H](C)CO)C(=O)c2c(c3ccccc3n2C)-c2ccccc2CO[C@@H]1CN(C)Cc1ccc(C(=O)O)cc1,16.3
C/C=C/c1ccc(C2[C@H]3CNC[C@@H]2N3Cc2nccs2)cc1 (stereo partly specified),9.1
O=C(c1ccccc1F)N1C[C@@H]2[C@H](c3ccccc31)[C@H](CO)N2C(=O)Nc1ccccc1,-1.1
C[C@@H]1CCCCO[C@@H](CN(C)C(=O)Cc2ccccc2)[C@@H](C)CN([C@@H](C)CO)C(=O)c2cc(NS(C)(=O)=O)ccc2O1,-1.2
C[C@H]1CN([C@@H](C)CO)C(=O)c2ccccc2-c2ccccc2CO[C@@H]1CN(C)Cc1cccc(C(F)(F)F)c1,-37.5*
C[C@H]1CN([C@@H](C)CO)C(=O)c2c(c3ccccc3n2C)-c2ccccc2CO[C@H]1CN(C)Cc1cccc(C(=O)O)c1,-1.8
O=C(C[C@H]1C[C@H]2c3cc(NC(=O)Cc4ccncc4)ccc3O[C@H]2[C@H](CO)O1)NCc1ccc(-c2ccccc2)cc1,-68.4*
C[C@H](CO)N1C[C@H](C)[C@@H](CN(C)C(=O)Nc2ccccc2C(F)(F)F)OCc2ccccc2-c2c(n(C)c3ccccc23)C1=O,-5.6
C[C@H]1CN([C@@H](C)CO)C(=O)c2cccc(NC(=O)C3CCOCC3)c2O[C@H]1CN(C)C(=O)Nc1ccc2c(c1)OCO2,0.3
Cc1cccc(-c2ccc(C3[C@@H]4CN(C(=O)C5CCOCC5)C[C@H]3N4)cc2)c1 (stereo partly specified),7.1
COc1ccccc1-c1ccc([C@H]2[C@@H](CO)N3CCCCN(C(=O)NC4CCCC4)C[C@H]23)cc1,-23.0*
C(=C\c1ccc(C2[C@@H]3CN(Cc4ccccn4)C[C@H]2N3)cc1)/c1ccccc1 (stereo partly specified),-31.7*
C/C=C/c1ccc([C@H]2[C@@H](CO)N[C@@H]2CN(Cc2cccnc2)C(=O)C2CC2)cc1,-5.1
C[C@@H]1CN([C@H](C)CO)C(=O)c2c(c3ccccc3n2C)-c2ccccc2CO[C@H]1CN(C)Cc1ccc(C(F)(F)F)cc1,3.3
COc1cccc(S(=O)(=O)Nc2ccc3c(c2)[C@H]2C[C@H](CC(=O)NC4CCCCC4)O[C@@H](CO)[C@H]2O3)c1,-7.6
CCCNC(=O)N1CC2(C1)CN(C(=O)c1ccccc1)[C@@H](CO)c1[nH]c3cc(OC)ccc3c12,11.9
Cc1cccc(-c2ccc([C@H]3[C@@H](CO)N4CCCCN(Cc5ccncc5)C[C@@H]34)cc2)c1,6.6
COc1ccccc1-c1ccc(C2[C@@H]3CN(Cc4nccs4)C[C@H]2N3)cc1 (stereo partly specified),-43.0*
Cc1ccccc1-c1ccc([C@H]2[C@H](CO)N3CCCCN(S(=O)(=O)c4ccc(F)cc4)C[C@@H]23)cc1,-56.1*
O=C(C[C@@H]1CC[C@@H]2[C@H](COC[C@@H](O)CN2C(=O)Nc2ccc(F)cc2)O1)NCCc1ccccc1,2.9
N#Cc1cccc(-c2ccc(C3[C@@H]4CN(Cc5ccccc5)C[C@H]3N4)cc2)c1 (stereo partly specified),-26.5*
C[C@H](CO)N1C[C@H](C)[C@H](CN(C)CC2CCCCC2)OCCCC[C@H](C)Oc2ccc(NC(=O)C3CCCCC3)cc2C1=O,0.7
Cc1ccccc1-c1ccc([C@H]2[C@H](CO)N3CCCCN(S(C)(=O)=O)C[C@@H]23)cc1,16.8
CCCNC(=O)N1C[C@@H]2N[C@H](C1)C2c1ccc(-c2cccnc2)cc1 (stereo partly specified),-1.2
CO[C@@H](CN(C)C(=O)c1cnccn1)[C@H](C)CN([C@@H](C)CO)S(=O)(=O)c1ccc(C)cc1,0.8
SMILES,DUX4 inh
COCC(=O)N1CC(=O)N2[C@H](C1)[C@@H](c1ccc(-c3ccccc3C)cc1)[C@@H]2CO,12.2
COCC(=O)N1[C@@H](CO)[C@@H]2c3ccccc3N(C(=O)c3ccccc3)C[C@@H]21,3.6
O=S(=O)(c1ccccc1)N1CCCCN2[C@@H](CO)[C@@H](c3ccc(C#CC4CCCC4)cc3)[C@@H]2C1,13.1
COc1cccc(S(=O)(=O)N[C@H]2CC[C@H](CC(=O)NC3Cc4ccccc4C3)O[C@H]2CO)c1,5.2
O=C(C[C@H]1C[C@H]2c3cc(NC(=O)Nc4ccc(C(F)(F)F)cc4)ccc3O[C@H]2[C@H](CO)O1)NCc1ccc2c(c1)OCO2,-5.6
O=C(C[C@@H]1C[C@@H]2c3cc(NC(=O)Nc4ccc(C(F)(F)F)cc4)ccc3O[C@@H]2[C@@H](CO)O1)NCc1ccc2c(c1)OCO2,-7.1
C[C@@H]1CN([C@@H](C)CO)C(=O)c2ccccc2-c2ccccc2CO[C@@H]1CN(C)Cc1cccc(C(F)(F)F)c1,-63.1*
CNC[C@@H]1Oc2c(NC(=O)C3CCOCC3)cccc2C(=O)N([C@@H](C)CO)C[C@@H]1C,-3.4
C/C=C/c1ccc([C@@H]2[C@H](CO)N3CCCCN(C(=O)Nc4ccc(OC)cc4)C[C@@H]23)cc1,18.3
O=C(CN1CCOCC1)N1CCCCN2[C@H](CO)[C@@H](c3ccc(C#Cc4ccccc4F)cc3)[C@@H]2C1,-35.9*
CN(C)C(=O)c1ccc(-c2ccc(C3[C@@H]4CN(Cc5cccnc5)C[C@H]3N4)cc2)cc1 (stereo partly specified),3.8
